Test systems include NCI-H23 lung; NCI-H226 lung; NCI-H322M lung; HOP-62 NSCLC; NCI-H460 lung; HOP-92 NSCLC; NCI-H522 lung; A549/ATCC NSCLC; 786-0 renal; COLO 205 colon; DU-145 prostate; K-562 leukemia; MALME-3M melanoma; MDA-MB-231 breast; RXF 393 renal; SF-268 CNS; SF-295 CNS; SF-539 CNS; UACC-257 melanoma; M14 melanoma.
Common to all, as to experiment: NCI-60 one-dose screen, 48 h (100 = growth as untreated, 0 = no growth, -100 = all killed)
What all share (conditions): 10 µM unless noted

This is part of a sample that, as a whole, favours compounds with a hit. Of some 83,000 tested, about 20% had one in any assay.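 Negative percent growth values reflect cell death: -40 means 40% of the cells present at the start died, and -100 means all died.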 Values without a mark were called inactive. Activity calls are given as the source filed them. How the source made its calls: active means growth percent below 10; inactive means the rest.

Take `CN1C(=O)N(C)C2C1NC(=S)N2/N=C/C=C/c1ccccc1[N+](=O)[O-]` (stereo not given): the growth was 38.2% in the experiment with NCI-H23 lung; 28.4% in the experiment with NCI-H226 lung; 49.3% in the experiment with NCI-H322M lung; 26.2% in the experiment on HOP-62 NSCLC; 12.6% with NCI-H460 lung; 33.9% in the experiment on HOP-92 NSCLC. The growth was 9.84% (active) with NCI-H522 lung; 31.3% in the experiment on A549/ATCC NSCLC; 26.6% with 786-0 renal; 14.3% with COLO 205 colon; 18.7% with DU-145 prostate; 14.7% in the experiment on K-562 leukemia. Also, the growth in the experiment on MALME-3M melanoma was 54.4%; in the experiment with MDA-MB-231 breast it was 56.1%; in the experiment with RXF 393 renal it was 13.1%; in the experiment with SF-268 CNS, 41.3%; in the experiment with SF-295 CNS, 9.8% (active); with SF-539 CNS it was 2.83% (active). Besides, the growth with UACC-257 melanoma is 44.1%; in the experiment on M14 melanoma it was 6.06% (active).
Turning to `CN(C)c1ccc(-c2cc(-c3ccc(Nc4nc(Nc5ccc(Cl)cc5)nc(Nc5ccc(Cl)cc5)n4)cc3)nc(N)c2C#N)cc1`, the growth is 87.8% with NCI-H23 lung; 107% in the experiment with NCI-H226 lung; 115% in the experiment with NCI-H322M lung; 73% in the experiment on HOP-62 NSCLC; 86.3% in the experiment on NCI-H460 lung; 46.3% in the experiment on HOP-92 NSCLC. The growth was 87.6% in the experiment with NCI-H522 lung; 72.3% with A549/ATCC NSCLC; 72.4% with 786-0 renal; 69.8% in the experiment with COLO 205 colon; 95.8% in the experiment on DU-145 prostate; 68.4% in the experiment on K-562 leukemia. Also, the growth in the experiment with MALME-3M melanoma was 81.8%; with MDA-MB-231 breast, 77.4%; in the experiment with RXF 393 renal, 37.1%; in the experiment on SF-268 CNS it was 94.9%; in the experiment on SF-295 CNS it was 64%; in the experiment with SF-539 CNS, 77.9%. In addition, the growth is 99.1% in the experiment on UACC-257 melanoma and 71.4% with M14 melanoma.
For the molecule `NC(CSC(c1ccccc1)(c1ccccc1)c1ccc2c(c1)OCO2)C(=O)O` (stereo not given), the growth with NCI-H23 lung is 14.6%; in the experiment with NCI-H226 lung, 75%; in the experiment with NCI-H322M lung, 26.6%; in the experiment with HOP-62 NSCLC, 55.3%; in the experiment with NCI-H460 lung, 7.27% (active); in the experiment on HOP-92 NSCLC, 10.9%. Moreover, the growth is -20.9% (active) in the experiment with NCI-H522 lung; 18.5% in the experiment with A549/ATCC NSCLC; 51.1% in the experiment with 786-0 renal; -32% (active) in the experiment on COLO 205 colon; -26.3% (active) with DU-145 prostate; 8.25% (active) in the experiment with K-562 leukemia. Further, the growth was 47.6% with MALME-3M melanoma; 19.8% in the experiment on MDA-MB-231 breast; -5.81% (active) in the experiment on RXF 393 renal; 38.8% with SF-268 CNS; -27.6% (active) in the experiment on SF-295 CNS; 13.4% with SF-539 CNS. The growth in the experiment with UACC-257 melanoma is 32.6%; in the experiment on M14 melanoma it was -19.4% (active).
On to `CCn1c2ccc(O)cc2c2c(C)c3c[n+](C(C)C)ccc3c(C)c21`, for which the growth is 36.3% in the experiment with NCI-H23 lung; 66.8% in the experiment on NCI-H226 lung; 41.8% with NCI-H322M lung; 43% in the experiment on HOP-62 NSCLC; 9.02% (active) in the experiment with NCI-H460 lung; 51.2% in the experiment with HOP-92 NSCLC. For the same molecule, the growth with NCI-H522 lung was 19.9%; with A549/ATCC NSCLC it was 69.1%; in the experiment with 786-0 renal, 56.1%; with COLO 205 colon, 13.1%; in the experiment with DU-145 prostate, 29.6%; in the experiment on K-562 leukemia, 41%. Moreover, the growth is -6.64% (active) in the experiment with MALME-3M melanoma; 45.4% in the experiment on MDA-MB-231 breast; 53.4% with RXF 393 renal; 14% in the experiment with SF-268 CNS; 60.5% in the experiment on SF-295 CNS; 38.7% in the experiment on SF-539 CNS. Besides, the figures for the growth in the experiment on UACC-257 melanoma and in the experiment on M14 melanoma were 37% and 36.5%, respectively.
Regarding `O=C(/C=C/c1cccc(Cl)c1)c1cccc(OCCCCOc2cccc(C(=O)/C=C/c3cccc(Cl)c3)c2)c1`, the growth with NCI-H23 lung is 89.3%; in the experiment with NCI-H226 lung, 99.7%; with NCI-H322M lung it was 92.2%; in the experiment with HOP-62 NSCLC it was 107%; with NCI-H460 lung, 98.7%; in the experiment with HOP-92 NSCLC it was 78.6%. Further, the growth is 88.7% in the experiment with NCI-H522 lung; 85.4% in the experiment on A549/ATCC NSCLC; 98.8% with 786-0 renal; 76% in the experiment with COLO 205 colon; 97.4% in the experiment on DU-145 prostate; 91.4% with K-562 leukemia. The growth in the experiment with MALME-3M melanoma is 96.8%; with MDA-MB-231 breast, 97.1%; with RXF 393 renal it was 89.9%; with SF-268 CNS, 96.6%; in the experiment with SF-295 CNS, 103%; in the experiment on SF-539 CNS it was 96.6%. Further, the growth in the experiment on UACC-257 melanoma was 89.7%; in the experiment on M14 melanoma it was 85.5%.
Consider `Cc1c(Cl)cccc1C(=O)Nc1nc2c(s1)CN(C(=O)Nc1cccc(C(F)(F)F)c1)CC2`, for which the growth in the experiment on NCI-H23 lung is 21.5%; in the experiment on NCI-H226 lung it was 39.3%; in the experiment on NCI-H322M lung it was 46.6%; in the experiment on HOP-62 NSCLC, 37.2%; with NCI-H460 lung, 7.19% (active); with HOP-92 NSCLC, 38.3%. The growth was 15.1% in the experiment with NCI-H522 lung; 22.5% with A549/ATCC NSCLC; 29.1% in the experiment on 786-0 renal; 7.09% (active) in the experiment with COLO 205 colon; 16.8% with DU-145 prostate; 11.2% in the experiment on K-562 leukemia. For the same molecule, the growth with MALME-3M melanoma is 44.5%; in the experiment with MDA-MB-231 breast, 32.3%; in the experiment on RXF 393 renal it was -7.27% (active); with SF-268 CNS, 35.2%; in the experiment with SF-295 CNS, 26%; in the experiment on SF-539 CNS, -26.9% (active). The growth was 55.7% in the experiment on UACC-257 melanoma and 18.2% in the experiment on M14 melanoma.
Take `COc1cc(OC)cc(C2C(C#N)=C(N)Oc3c2ccc2ccc(O)cc32)c1` (stereo not given): the growth in the experiment with NCI-H23 lung was 14.9%; in the experiment with NCI-H226 lung it was 38.2%; in the experiment with NCI-H322M lung, 30.9%; with HOP-62 NSCLC it was 23.3%; in the experiment with NCI-H460 lung, 3.85% (active); in the experiment on HOP-92 NSCLC, 13.4%. The growth with NCI-H522 lung is 1.5% (active); with A549/ATCC NSCLC it was 6.38% (active); in the experiment on 786-0 renal it was 12.7%; in the experiment on COLO 205 colon it was -42% (active); with DU-145 prostate, 10.9%; in the experiment on K-562 leukemia, 6.22% (active). Moreover, the growth in the experiment on MALME-3M melanoma was 39.3%; in the experiment with MDA-MB-231 breast, 10.9%; in the experiment on RXF 393 renal, 24.1%; with SF-268 CNS, 15.9%; in the experiment with SF-295 CNS, 22.9%; in the experiment with SF-539 CNS, -9% (active). The values for the growth with UACC-257 melanoma and with M14 melanoma were 69.4% and 5.6% (active), respectively.
As for `COc1cccc2c(N=NC(=O)c3ccc(S(N)(=O)=O)cc3)c(O)[nH]c12`, the growth is 99.4% with NCI-H23 lung; 95.8% in the experiment with NCI-H226 lung; 99.7% in the experiment on NCI-H322M lung; 102% in the experiment with HOP-62 NSCLC; 104% in the experiment with NCI-H460 lung; 118% in the experiment with HOP-92 NSCLC. Further, the growth in the experiment with NCI-H522 lung is 87.1%; in the experiment with A549/ATCC NSCLC, 95.5%; in the experiment on 786-0 renal, 95.6%; with COLO 205 colon, 109%; in the experiment on DU-145 prostate, 115%; in the experiment with K-562 leukemia it was 98.5%. In addition, the growth with MALME-3M melanoma is 103%; in the experiment on MDA-MB-231 breast, 102%; with RXF 393 renal, 106%; with SF-268 CNS it was 106%; with SF-295 CNS, 102%; in the experiment with SF-539 CNS it was 102%. The values for the growth in the experiment with UACC-257 melanoma and in the experiment with M14 melanoma were 107% and 102%, respectively.

These data come from PubChem BioAssay (NCI).
